# Source: PubChem BioAssay (EPA / NIEHS)
# Inconclusive results are not listed. Some structures have more than one record in an assay (separate samples or runs), and their calls can disagree. The source made the active and inactive calls. Rule for the calls, unless noted: active = hit-call score of the fitted dose curve at least 0.9, where 1 is the maximum; inconclusive = response in the unintended direction; inactive = score below 0.9.
# How the values were obtained:
# [1] = TOX21_p53_BLA_p5_viability: Viability Assessment in the Tox21 HCT-116 p53 Agonism Beta-lactamase Assay, Phase 5 (AID 2283600)
# Method in brief: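 HCT-116 p53 beta-lactamase reporter cells, 4000/well, were exposed to compound (pin transfer, 217-fold dilution) for 16 hours at 37C. Cellular ATP was read by CellTiter-Glo luminescence after 30 min at room temperature.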
# [2] = biological target: Cellular tumor antigen p53 (Homo sapiens) (UniProt P04637); assay: TOX21_p53_BLA_p4_ratio: Tox21 HCT-116 p53 Agonism Beta-lactamase Assay, Ratio, Phase 4 (AID 2283601)
# Method in brief: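 HCT116 cells carrying an inducible beta-lactamase reporter were plated at 4000 cells/well, rested 5 h, then exposed to compounds in DMSO (217-fold dilution) for 16 h at 37C. CCF4-AM substrate was loaded 2 h at room temperature; 460/530 nm emission ratio scored gain-of-signal versus DMSO.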
# [3] = Tanguay_ZF_120hpf_MORT_legacy: (Legacy) Oregon State University Tanguay Lab 120 Hour Post-fertilization zebrafish Assay for Mortality (AID 2283633);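 for AC50: fitted as increase in binary mortality versus DMSO negative control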
# Method in brief: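 Dechorionated Tropical 5D wild-type zebrafish embryos, one per well from 6 hpf, static exposure in 0.64% DMSO at 28C until 120 hpf. Mortality scored as binary by brightfield microscopy at 24 and 120 hpf.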
# [4] = Tanguay_ZF_120hpf_YSE_legacy: (Legacy) Oregon State University Tanguay Lab 120 Hour Post-fertilization zebrafish Assay for Yolk Sac Edema (AID 2283634);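 for AC50: actives raise the incidence of yolk sac edema above the DMSO baseline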
# Method in brief: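 Dechorionated Tropical 5D wild-type zebrafish embryos were exposed statically, one per well, from 6 to 120 hpf at 28C in 0.64% DMSO. Yolk sac edema was scored present/absent by brightfield at 120 hpf, and dead embryos were excluded.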
# [5] = Tanguay_ZF_120hpf_AXIS_legacy: (Legacy) Oregon State University Tanguay Lab 120 Hour Post-fertilization zebrafish Assay for Body Axis Malformation (AID 2283635);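 for AC50: potency for an increased fraction of larvae scored with body axis malformation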
# Method in brief: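 Dechorionated wild-type Tropical 5D zebrafish embryos, one per well, statically exposed from 6 hpf to 120 hpf at 28C in 0.64% DMSO final. Body axis malformation scored present/absent by brightfield microscopy at 120 hpf; dead embryos excluded.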
# [6] = Tanguay_ZF_120hpf_EYE_legacy: (Legacy) Oregon State University Tanguay Lab 120 Hour Post-fertilization zebrafish Assay for Eye Malformation (AID 2283636);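 note: binary presence or absence of eye malformation scored by brightfield in 120 hpf larvae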
# Method in brief: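 Dechorionated wild-type Tropical 5D zebrafish embryos were exposed statically from 6 hpf, one per well, to 120 hpf at 28C in sealed, foil-covered plates with 0.64% DMSO. Eye malformation was scored present/absent by brightfield microscopy against DMSO controls.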
# [7] = Tanguay_ZF_120hpf_JAW_legacy: (Legacy) Oregon State University Tanguay Lab 120 Hour Post-fertilization zebrafish Assay for Jaw Malformation (AID 2283638);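 for AC50: active means more embryos with jaw malformation than DMSO controls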
# Method in brief: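 Dechorionated Tropical 5D wild-type zebrafish embryos, one per well, exposed statically from 6 hpf to 120 hpf at 28C in 0.64% DMSO. Jaw malformation was scored by brightfield microscopy as present or absent. It was not scored in dead embryos.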
# [8] = Tanguay_ZF_120hpf_OTIC_legacy: (Legacy) Oregon State University Tanguay Lab 120 Hour Post-fertilization zebrafish Assay for Otic Vesicle Malformation (AID 2283639)
# Method in brief: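 Tropical 5D wild-type zebrafish embryos were exposed statically in sealed, foil-covered plates at 28C until 120 hpf, with 0.64% (vol/vol) DMSO final. Otic vesicle malformation was scored present/absent by brightfield microscopy, with DMSO as baseline.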
# [9] = Tanguay_ZF_120hpf_BRAI_legacy: (Legacy) Oregon State University Tanguay Lab 120 Hour Post-fertilization zebrafish Assay for Brain Malformation (AID 2283641)
# Method in brief: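 Tropical 5D wild-type zebrafish embryos exposed statically until 120 hpf at 28C, 0.64% DMSO final, sealed and dark. Brain malformation scored present/absent by brightfield at 120 hpf; dead embryos excluded. Trimethyltin chloride 5uM positive control.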
# [10] = Tanguay_ZF_120hpf_SOMI_legacy: (Legacy) Oregon State University Tanguay Lab 120 Hour Post-fertilization zebrafish Assay for Somite Malformation (AID 2283647)
# Method in brief: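 Dechorionated Tropical 5D wild-type zebrafish embryos, one per well from 6 hpf, statically exposed at 28C to 120 hpf in 0.64% DMSO; somite malformation scored present/absent by brightfield; trimethyltin 5 uM positive control; dead embryos not scored.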
# [11] = Tanguay_ZF_120hpf_CFIN_legacy: (Legacy) Oregon State University Tanguay Lab 120 Hour Post-fertilization zebrafish Assay for Caudal Fin Malformation (AID 2283649)
# Method in brief: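 Dechorionated Tropical 5D wild-type embryos, one per well from 6 hpf, static exposure to 120 hpf at 28C in 0.64% DMSO. Caudal fin malformation scored by brightfield as present/absent; not scored in dead embryos.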
# [12] = Tanguay_ZF_120hpf_CIRC_legacy: (Legacy) Oregon State University Tanguay Lab 120 Hour Post-fertilization zebrafish Assay for Circulatory Malformation (AID 2283651)
# Method in brief: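 Tropical 5D wild-type embryos, dechorionated with pronase at 4 hpf, were placed singly in wells at 6 hpf and exposed statically at 28C to 120 hpf (0.64% DMSO final). Circulatory malformation was scored present/absent by brightfield microscopy.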
# [13] = Tanguay_ZF_120hpf_SWIM_legacy: (Legacy) Oregon State University Tanguay Lab 120 Hour Post-fertilization zebrafish Assay for Swim Bladder Malformation (AID 2283654);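 note: swim bladder malformation in each larva scored yes or no under brightfield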
# Method in brief: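 Dechorionated Tropical 5D wild-type embryos, placed singly from 6 hpf, were statically exposed at 28C to 120 hpf with 0.64% DMSO final; swim bladder malformation was scored present/absent by brightfield microscopy, gain of signal relative to DMSO controls.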
# [14] = Tanguay_ZF_120hpf_TRUN_legacy: (Legacy) Oregon State University Tanguay Lab 120 Hour Post-fertilization zebrafish Assay for Truncated Body (AID 2283655)
# Method in brief: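 Dechorionated Tropical 5D wild-type embryos placed singly from 6 hpf and statically exposed to 120 hpf at 28C, final DMSO 0.64%. Truncated body scored as present/absent by brightfield; not scored in dead embryos.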
# [15] = Tanguay_ZF_120hpf_SNOU_legacy: (Legacy) Oregon State University Tanguay Lab 120 Hour Post-fertilization zebrafish Assay for Snout Malformation (AID 2283637)
# Method in brief: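 Tropical 5D wild-type zebrafish embryos, dechorionated with pronase at 4 hpf, were exposed singly from 6 hpf to 120 hpf statically at 28C in 0.64% DMSO. Snout malformation was scored present/absent by brightfield microscopy, fitted against DMSO.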
# [16] = Tanguay_ZF_120hpf_PE_legacy: (Legacy) Oregon State University Tanguay Lab 120 Hour Post-fertilization zebrafish Assay for Pericardial Edema (AID 2283640);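 for AC50: potency for increased incidence of pericardial edema versus DMSO baseline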
# Method in brief: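 Tropical 5D wild-type zebrafish embryos were statically exposed until 120 hpf at 28C, with 0.64% DMSO final. Pericardial edema was scored by brightfield as present or absent; endpoints were not scored in dead embryos.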
# [17] = Tanguay_ZF_120hpf_PFIN_legacy: (Legacy) Oregon State University Tanguay Lab 120 Hour Post-fertilization zebrafish Assay for Pectoral Fin Malformation (AID 2283648);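 note: each larva judged yes or no for fin defect by brightfield with dead larvae skipped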
# Method in brief: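 Tropical 5D wild-type embryos, dechorionated with pronase at 4 hpf, were placed singly in wells at 6 hpf and statically exposed until 120 hpf at 28C, sealed and dark, with 0.64% (vol/vol) final DMSO; pectoral fin malformation scored present/absent.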
# [18] = read-out: kallikrein-3 (KLK3), KLK3 (gene 354); assay: LTEA_HepaRG_KLK3: Life Technologies and Expression Analysis (LTEA) Assay for kallikrein-3 (KLK3) using HepaRG (AID 2283652; active = hit-call score of the fitted dose curve at least 0.9, where 1 is the maximum; inactive = score below 0.9); conditions: mRNA level, 48 h; actives raise or lower the signal
# Method in brief: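 Differentiated human HepaRG cells in serum-free induction medium exposed 48 h in duplicate, eight-point half-log series from 100 uM in 0.5% DMSO. KLK3 mRNA by qRT-PCR, normalised to ACTB, GAPDH, POLR2A; bidirectional fit versus DMSO.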
# [19] = read-out: solute carrier (SLC22A6), SLC22A6 (gene 9356); assay: LTEA_HepaRG_SLC22A6: Life Technologies and Expression Analysis (LTEA) Assay for solute carrier (SLC22A6) using HepaRG (AID 2283653; active = hit-call score of the fitted dose curve at least 0.9, where 1 is the maximum; inactive = score below 0.9); conditions: mRNA level, 48 h; actives raise or lower the signal
# Method in brief: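 Differentiated HepaRG cells exposed 48 h in serum-free induction medium to 8 half-log concentrations, top 100 uM, in 0.5% DMSO; SLC22A6 mRNA by Fluidigm qRT-PCR normalized to ACTB, GAPDH, POLR2A, fitted bidirectionally versus DMSO.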
# Sequence of Cellular tumor antigen p53 (Homo sapiens) (P04637 whole entry, looked up): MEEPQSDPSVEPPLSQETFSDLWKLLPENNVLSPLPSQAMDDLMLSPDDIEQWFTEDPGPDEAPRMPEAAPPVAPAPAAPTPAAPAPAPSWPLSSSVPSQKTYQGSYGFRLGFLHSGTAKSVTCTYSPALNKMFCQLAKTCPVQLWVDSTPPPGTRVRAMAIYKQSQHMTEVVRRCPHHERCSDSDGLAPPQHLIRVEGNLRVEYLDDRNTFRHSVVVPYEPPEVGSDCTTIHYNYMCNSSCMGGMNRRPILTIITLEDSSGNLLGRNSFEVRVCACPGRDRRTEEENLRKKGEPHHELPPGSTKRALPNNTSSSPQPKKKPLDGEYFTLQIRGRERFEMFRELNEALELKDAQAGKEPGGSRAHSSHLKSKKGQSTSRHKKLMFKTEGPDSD
smiles,measurement,setting,value
COP(=S)(OC)Oc1nc(Cl)c(Cl)cc1Cl,outcome,[1],inactive
same,outcome,[2],inactive
same,outcome,[3],inactive
same,outcome,[4],inactive
same,outcome,[5],inactive
same,outcome,[6],inactive
same,AC50,[7],34 µM (active)
same,outcome,[8],inactive
same,outcome,[9],inactive
same,outcome,[10],inactive
same,outcome,[11],inactive
same,outcome,[12],inactive
same,outcome,[13],inactive
same,outcome,[14],inactive
COc1nc(C)nc(NC(=O)NS(=O)(=O)c2ccccc2Cl)n1,outcome,[2],inactive
COc1nc(NC(C)C)nc(NC(C)C)n1,outcome,[2],inactive
same,outcome,[3],inactive
same,outcome,[4],inactive
same,outcome,[5],inactive
same,outcome,[6],inactive
same,outcome,[15],inactive
same,outcome,[7],inactive
same,outcome,[8],inactive
same,outcome,[16],inactive
same,outcome,[9],inactive
same,outcome,[10],inactive
same,outcome,[11],inactive
same,outcome,[12],inactive
same,outcome,[13],inactive
same,outcome,[14],inactive
CCc1nn(C)c(C(=O)NCc2ccc(C(C)(C)C)cc2)c1Cl,AC50,[2],76.6 µM (active)
same,outcome,[3],inactive
same,AC50,[4],6 µM (active)
same,outcome,[5],inactive
same,outcome,[6],inactive
same,AC50,[15],6.18 µM (active)
same,AC50,[7],4.39 µM (active)
same,outcome,[8],inactive
same,AC50,[16],5.67 µM (active)
same,outcome,[9],inactive
same,outcome,[10],inactive
same,outcome,[11],inactive
same,outcome,[12],inactive
same,outcome,[13],inactive
same,outcome,[14],inactive
CNC(=S)S,outcome,[2],inactive
same,outcome,[3],inactive
same,outcome,[4],inactive
same,outcome,[5],inactive
same,outcome,[6],inactive
same,outcome,[15],inactive
same,outcome,[7],inactive
same,outcome,[8],inactive
same,outcome,[16],inactive
same,outcome,[9],inactive
same,outcome,[10],inactive
same,outcome,[17],inactive
same,outcome,[11],inactive
same,outcome,[14],inactive
Cc1ccc(-c2c(Cl)nc(C#N)n2S(=O)(=O)N(C)C)cc1,AC50,[2],17.3 µM (active)
same,AC50,[3],1.55 µM (active)
same,outcome,[4],inactive
same,outcome,[5],inactive
same,outcome,[6],inactive
same,outcome,[15],inactive
same,outcome,[7],inactive
same,outcome,[8],inactive
same,outcome,[16],inactive
same,outcome,[9],inactive
same,outcome,[10],inactive
same,outcome,[11],inactive
same,outcome,[12],inactive
same,outcome,[13],inactive
same,outcome,[14],inactive
C=CC1(C)OC(=O)N(c2cc(Cl)cc(Cl)c2)C1=O (stereo not drawn),outcome,[2],inactive
same,outcome,[3],inactive
same,outcome,[4],inactive
same,outcome,[5],inactive
same,outcome,[6],inactive
same,outcome,[15],inactive
same,outcome,[7],inactive
same,outcome,[8],inactive
same,outcome,[16],inactive
same,outcome,[9],inactive
same,outcome,[10],inactive
same,outcome,[11],inactive
same,outcome,[12],inactive
same,outcome,[18],inactive
same,outcome,[19],inactive
same,outcome,[13],inactive
same,outcome,[14],inactive
CNC(=O)ON=CC(C)(C)SC,outcome,[2],inactive
same,outcome,[3],inactive
same,AC50,[4],3.47 µM (active)
same,AC50,[5],2.31 µM (active)
same,outcome,[6],inactive
same,outcome,[15],inactive
same,outcome,[7],inactive
same,outcome,[8],inactive
same,AC50,[16],2.81 µM (active)
same,outcome,[9],inactive
same,outcome,[10],inactive
same,outcome,[11],inactive
same,outcome,[12],inactive
same,outcome,[13],inactive
same,AC50,[14],1.07 µM (active)
OC(c1ccc(Cl)cc1)(c1cncnc1)c1ccccc1Cl (stereo not drawn),AC50,[2],63 µM (active)
same,outcome,[3],inactive
same,outcome,[4],inactive
same,outcome,[5],inactive
same,outcome,[6],inactive
same,outcome,[15],inactive
same,outcome,[7],inactive
same,outcome,[8],inactive
same,outcome,[16],inactive
same,outcome,[9],inactive
same,outcome,[10],inactive
same,outcome,[11],inactive
same,outcome,[18],inactive
same,outcome,[19],inactive
same,outcome,[13],inactive
CN(C)C(=S)SSC(=S)N(C)C,outcome,[2],inactive
same,outcome,[3],inactive
same,outcome,[4],inactive
same,outcome,[5],inactive
same,outcome,[6],inactive
same,outcome,[15],inactive
same,outcome,[7],inactive
same,outcome,[8],inactive
same,outcome,[16],inactive
same,outcome,[9],inactive
same,outcome,[10],inactive
same,outcome,[17],inactive
same,outcome,[11],inactive
same,outcome,[12],inactive
same,outcome,[14],inactive
Fc1ccc(Oc2ccnc3cc(Cl)cc(Cl)c23)cc1,AC50,[2],81.6 µM (active)
same,outcome,[3],inactive
same,outcome,[4],inactive
same,outcome,[5],inactive
same,outcome,[6],inactive
same,outcome,[15],inactive
same,outcome,[7],inactive
same,outcome,[8],inactive
same,outcome,[16],inactive
same,outcome,[9],inactive
same,outcome,[10],inactive
same,outcome,[11],inactive
same,outcome,[12],inactive
same,outcome,[13],inactive
same,outcome,[14],inactive
O=C(O)COc1nc(Cl)c(Cl)cc1Cl,outcome,[2],inactive
same,outcome,[3],inactive
same,outcome,[4],inactive
same,outcome,[5],inactive
same,outcome,[6],inactive
same,outcome,[15],inactive
same,outcome,[7],inactive
same,outcome,[8],inactive
same,outcome,[16],inactive
same,outcome,[9],inactive
same,outcome,[10],inactive
same,outcome,[17],inactive
same,outcome,[11],inactive
same,outcome,[12],inactive
same,outcome,[13],inactive
same,outcome,[14],inactive
CCCC1COC(Cn2cncn2)(c2ccc(Cl)cc2Cl)O1 (stereo not drawn),outcome,[2],inactive
same,outcome,[3],inactive
same,AC50,[4],33.9 µM (active)
same,outcome,[5],inactive
same,AC50,[6],26.9 µM (active)
same,AC50,[15],25.2 µM (active)
same,AC50,[7],25.2 µM (active)
same,outcome,[8],inactive
same,AC50,[16],30.4 µM (active)
same,AC50,[9],30.2 µM (active)
same,outcome,[10],inactive
same,outcome,[17],inactive
same,outcome,[11],inactive
same,outcome,[12],inactive
same,outcome,[13],inactive
same,outcome,[14],inactive
